Residue numbers refer to the chain shown, from its start.

Holding throughout (assay): PBM; 200 nM protein, PBS
Conditions in all cases: dsDNA, one strand shown

Test [1] deals with HESX1 (Homo sapiens, UniProt Q9UBX0 95-180, R165K).
Test [2] deals with HOXA7 (Homo sapiens, UniProt P31268 116-202).
The target of test [3] is T1, PAX4 (Homo sapiens, UniProt O43316 9-242, R200K).
T1 sequence: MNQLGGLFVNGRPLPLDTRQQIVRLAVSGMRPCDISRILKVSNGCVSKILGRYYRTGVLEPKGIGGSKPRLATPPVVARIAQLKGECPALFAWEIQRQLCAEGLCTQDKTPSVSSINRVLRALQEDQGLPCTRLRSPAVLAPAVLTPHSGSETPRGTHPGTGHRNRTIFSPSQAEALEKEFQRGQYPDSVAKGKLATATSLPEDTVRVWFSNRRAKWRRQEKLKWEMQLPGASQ

Test [4] deals with T2, PAX4 (Homo sapiens, UniProt O43316 9-242).
T2 sequence: T1 sequence with K192R

Test [5] deals with HESX1 (Homo sapiens, UniProt Q9UBX0 95-180).
HESX1 (Homo sapiens, UniProt Q9UBX0 95-180), sequence (Q9UBX0 95-180): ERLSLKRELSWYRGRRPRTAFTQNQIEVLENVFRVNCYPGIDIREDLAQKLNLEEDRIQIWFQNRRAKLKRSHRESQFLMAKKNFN
Test [6] concerns the target T3, PAX4 (Homo sapiens, UniProt O43316 9-242, R200Q).
T3 sequence: T1 sequence with K192Q

Test [7] deals with T4, PAX4 (Homo sapiens, UniProt O43316 9-242, F177V).
T4 sequence: T1 sequence with F169V, K192R

Test [8] deals with T5, PAX4 (Homo sapiens, UniProt O43316 9-242, F177Y).
T5 sequence: T1 sequence with F169Y, K192R

Test [9] deals with HESX1 (Homo sapiens, UniProt Q9UBX0 95-180, R109Q).
HESX1 (Homo sapiens, UniProt Q9UBX0 95-180, R109Q), sequence (Q9UBX0 95-180 R109Q): as the sequence (Q9UBX0 95-180) above, with R15Q counted along it
Test [10] deals with HESX1 (Homo sapiens, UniProt Q9UBX0 95-180, P111T).
HESX1 (Homo sapiens, UniProt Q9UBX0 95-180, P111T), sequence (Q9UBX0 95-180 P111T): as the sequence (Q9UBX0 95-180) above, with P17T counted along it
The target in test [11] is HESX1 (Homo sapiens, UniProt Q9UBX0 95-180, F115L).
HESX1 (Homo sapiens, UniProt Q9UBX0 95-180, F115L), sequence (Q9UBX0 95-180 F115L): as the sequence (Q9UBX0 95-180) above, with F21L counted along it
Test [12] has as its target T6, PAX4 (Homo sapiens, UniProt O43316 9-242, R227W).
T6 sequence: T1 sequence with K192R, R219W

The target in test [13] is HOXA7 (Homo sapiens, UniProt P31268 116-202, W177C).
HOXA7 (Homo sapiens, UniProt P31268 116-202, W177C), sequence (P31268 116-202 W177C): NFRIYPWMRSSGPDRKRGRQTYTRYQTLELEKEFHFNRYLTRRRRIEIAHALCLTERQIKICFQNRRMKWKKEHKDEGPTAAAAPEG
For test [14], the target named is HOXA4 (Homo sapiens, UniProt Q00056 201-287, W262R).
HOXA4 (Homo sapiens, UniProt Q00056 201-287, W262R), sequence (Q00056 201-287 W262R): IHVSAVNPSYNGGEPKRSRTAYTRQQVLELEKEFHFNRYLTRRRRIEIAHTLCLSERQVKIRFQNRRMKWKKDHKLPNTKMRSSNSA
The target of test [15] is HOXA4 (Homo sapiens, UniProt Q00056 201-287, R217L).
HOXA4 (Homo sapiens, UniProt Q00056 201-287, R217L), sequence (Q00056 201-287 R217L): as the sequence (Q00056 201-287 W262R) above, with R17L, R62W counted along it
For test [16], the target named is ALX3 (Homo sapiens, UniProt O95076 139-225, N203Q).
ALX3 (Homo sapiens, UniProt O95076 139-225, N203Q), sequence (O95076 139-225 N203Q): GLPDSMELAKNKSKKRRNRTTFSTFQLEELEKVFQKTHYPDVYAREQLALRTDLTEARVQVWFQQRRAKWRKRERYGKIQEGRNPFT
Test [17] deals with HOXA4 (Homo sapiens, UniProt Q00056 201-287).
HOXA4 (Homo sapiens, UniProt Q00056 201-287), sequence (Q00056 201-287): as the sequence (Q00056 201-287 W262R) above, with R62W counted along it
The target of test [18] is ALX3 (Homo sapiens, UniProt O95076 139-225).
ALX3 (Homo sapiens, UniProt O95076 139-225), sequence (O95076 139-225): as the sequence (O95076 139-225 N203Q) above, with Q65N counted along it
In test [19] the target is PROP1 (Homo sapiens, UniProt O75360 56-141).
PROP1 (Homo sapiens, UniProt O75360 56-141), sequence (O75360 56-141): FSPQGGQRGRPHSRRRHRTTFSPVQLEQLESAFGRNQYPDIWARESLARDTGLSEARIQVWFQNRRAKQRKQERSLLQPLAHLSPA
Test [20] deals with PROP1 (Homo sapiens, UniProt O75360 56-141, R99H).
PROP1 (Homo sapiens, UniProt O75360 56-141, R99H), sequence (O75360 56-141 R99H): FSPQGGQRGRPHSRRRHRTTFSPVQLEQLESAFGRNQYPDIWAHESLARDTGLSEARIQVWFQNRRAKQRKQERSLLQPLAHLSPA
Test [21] deals with ALX3 (Homo sapiens, UniProt O95076 139-225, L168Q).
ALX3 (Homo sapiens, UniProt O95076 139-225, L168Q), sequence (O95076 139-225 L168Q): as the sequence (O95076 139-225 N203Q) above, with L30Q, Q65N counted along it
The target in test [22] is ALX3 (Homo sapiens, UniProt O95076 139-225, L168V).
ALX3 (Homo sapiens, UniProt O95076 139-225, L168V), sequence (O95076 139-225 L168V): as the sequence (O95076 139-225 N203Q) above, with L30V, Q65N counted along it
In test [23] the target is PROP1 (Homo sapiens, UniProt O75360 56-141, F88S).
PROP1 (Homo sapiens, UniProt O75360 56-141, F88S), sequence (O75360 56-141 F88S): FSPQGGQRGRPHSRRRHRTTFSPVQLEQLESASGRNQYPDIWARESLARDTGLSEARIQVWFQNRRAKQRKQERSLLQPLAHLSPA
Test [24] concerns the target HOXA4 (Homo sapiens, UniProt Q00056 201-287, W262F).
Test [25] concerns the target ALX3 (Homo sapiens, UniProt O95076 139-225, N203S).
The target in test [26] is T7, VENTX (Homo sapiens, UniProt O95231 78-163, R121Q).
T7 sequence: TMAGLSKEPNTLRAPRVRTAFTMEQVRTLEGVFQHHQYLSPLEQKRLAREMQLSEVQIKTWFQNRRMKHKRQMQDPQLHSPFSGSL

Test [27] has as its target T8, VENTX (Homo sapiens, UniProt O95231 78-163).
T8 sequence: T7 sequence with Q44R

Test [28] has as its target T9, VENTX (Homo sapiens, UniProt O95231 78-163, Y115F).
T9 sequence: T7 sequence with Y38F, Q44R

Test [29] addresses VAX1 (Homo sapiens, UniProt Q5SQQ9 86-172).
In test [30] the target is VAX1 (Homo sapiens, UniProt Q5SQQ9 86-172, T142I).
VAX1 (Homo sapiens, UniProt Q5SQQ9 86-172, T142I), sequence (Q5SQQ9 86-172 T142I): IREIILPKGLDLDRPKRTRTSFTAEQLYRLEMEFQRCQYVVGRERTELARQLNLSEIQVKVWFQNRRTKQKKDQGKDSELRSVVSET
The target in test [31] is VAX1 (Homo sapiens, UniProt Q5SQQ9 86-172, K157R).
VAX1 (Homo sapiens, UniProt Q5SQQ9 86-172, K157R), sequence (Q5SQQ9 86-172 K157R): as the sequence (Q5SQQ9 86-172 T142I) above, with I57T, K72R counted along it
Test [32] concerns the target T10, SIX6 (Homo sapiens, UniProt O95475 114-200, L167I).
T10 sequence: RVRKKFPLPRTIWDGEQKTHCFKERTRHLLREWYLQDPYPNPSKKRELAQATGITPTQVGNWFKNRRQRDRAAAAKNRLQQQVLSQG

For test [33], the target named is HOXC9 (Homo sapiens, UniProt P31274 178-260, K195R).
HOXC9 (Homo sapiens, UniProt P31274 178-260, K195R), sequence (P31274 178-260 K195R): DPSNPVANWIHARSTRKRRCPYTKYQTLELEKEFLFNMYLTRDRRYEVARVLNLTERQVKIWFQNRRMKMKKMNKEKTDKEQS
The target of test [34] is T11, SIX6 (Homo sapiens, UniProt O95475 114-200, L143V).
T11 sequence: T10 sequence with L30V, I54L

In test [35] the target is T12, SIX6 (Homo sapiens, UniProt O95475 114-200, H141N).
T12 sequence: T10 sequence with H28N, I54L

The target of test [36] is T13, SIX6 (Homo sapiens, UniProt O95475 114-200, T165P).
T13 sequence: T10 sequence with T52P, I54L

In test [37] the target is T14, SIX6 (Homo sapiens, UniProt O95475 114-200, L167M).
T14 sequence: T10 sequence with I54M

For test [38], the target named is T15, SIX6 (Homo sapiens, UniProt O95475 114-200, L143M).
T15 sequence: T10 sequence with L30M, I54L

Test [39] addresses T16, SIX6 (Homo sapiens, UniProt O95475 114-200, L143I).
T16 sequence: T10 sequence with L30I, I54L

The target in test [40] is T17, SIX6 (Homo sapiens, UniProt O95475 114-200, T165G).
T17 sequence: T10 sequence with T52G, I54L

In test [41] the target is T18, SIX6 (Homo sapiens, UniProt O95475 114-200, T139Q).
T18 sequence: T10 sequence with T26Q, I54L

Test [42] addresses HOXC9 (Homo sapiens, UniProt P31274 178-260).
The target in test [43] is T19, SIX6 (Homo sapiens, UniProt O95475 114-200, T165A).
T19 sequence: T10 sequence with T52A, I54L

Test [44] has as its target HOXC9 (Homo sapiens, UniProt P31274 178-260, R193K).
Test [45] has as its target T20, SIX6 (Homo sapiens, UniProt O95475 114-200, L167V).
T20 sequence: T10 sequence with I54V

In test [46] the target is T21, SIX6 (Homo sapiens, UniProt O95475 114-200).
T21 sequence: T10 sequence with I54L

Test [47] deals with T22, SIX6 (Homo sapiens, UniProt O95475 114-200, T165I).
T22 sequence: T10 sequence with T52I, I54L

Test [48] has as its target HOXC9 (Homo sapiens, UniProt P31274 178-260, R222W).

HESX1 (Homo sapiens, UniProt Q9UBX0 95-180, R165K), sequence (Q9UBX0 95-180 R165K): as the sequence (Q9UBX0 95-180) above, with R71K counted along it
HOXA7 (Homo sapiens, UniProt P31268 116-202), sequence (P31268 116-202): as the sequence (P31268 116-202 W177C) above, with C62W counted along it
ALX3 (Homo sapiens, UniProt O95076 139-225, N203S), sequence (O95076 139-225 N203S): as the sequence (O95076 139-225 N203Q) above, with Q65S counted along it
HOXC9 (Homo sapiens, UniProt P31274 178-260), sequence (P31274 178-260): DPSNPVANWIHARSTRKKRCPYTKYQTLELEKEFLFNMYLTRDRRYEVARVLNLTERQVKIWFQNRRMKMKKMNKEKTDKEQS
VAX1 (Homo sapiens, UniProt Q5SQQ9 86-172), sequence (Q5SQQ9 86-172): as the sequence (Q5SQQ9 86-172 T142I) above, with I57T counted along it
HOXA4 (Homo sapiens, UniProt Q00056 201-287, W262F), sequence (Q00056 201-287 W262F): as the sequence (Q00056 201-287 W262R) above, with R62F counted along it
HOXC9 (Homo sapiens, UniProt P31274 178-260, R222W), sequence (P31274 178-260 R222W): as the sequence (P31274 178-260) above, with R45W counted along it
HOXC9 (Homo sapiens, UniProt P31274 178-260, R193K), sequence (P31274 178-260 R193K): as the sequence (P31274 178-260) above, with R16K counted along it

CGGGCCCG: the binding signal in [1] is 6.56 upbm affinity estimate (log intensity, higher = more binding, comparable within an allelic series); in [2] it was 8.8 upbm affinity estimate (log intensity, higher = more binding, comparable within an allelic series); in test [3], 9.58 upbm affinity estimate (log intensity, higher = more binding, comparable within an allelic series); in test [4], 9.62 upbm affinity estimate (log intensity, higher = more binding, comparable within an allelic series); in test [5], 6.74 upbm affinity estimate (log intensity, higher = more binding, comparable within an allelic series); in test [6], 9.41 upbm affinity estimate (log intensity, higher = more binding, comparable within an allelic series). For the same sequence, the binding signal is 9.21 upbm affinity estimate (log intensity, higher = more binding, comparable within an allelic series) in test [7]; 9.11 upbm affinity estimate (log intensity, higher = more binding, comparable within an allelic series) in [8]; 6.76 upbm affinity estimate (log intensity, higher = more binding, comparable within an allelic series) in test [9]; 6.72 upbm affinity estimate (log intensity, higher = more binding, comparable within an allelic series) in [10]; 6.55 upbm affinity estimate (log intensity, higher = more binding, comparable within an allelic series) in [11]; 9.33 upbm affinity estimate (log intensity, higher = more binding, comparable within an allelic series) in test [12]. For the same sequence, the binding signal in [13] was 8.26 upbm affinity estimate (log intensity, higher = more binding, comparable within an allelic series).

Take CCGAGACC: the binding signal in test [1] is 6.38 upbm affinity estimate (log intensity, higher = more binding, comparable within an allelic series); in [14], 9.83 upbm affinity estimate (log intensity, higher = more binding, comparable within an allelic series); in test [5] it was 6.35 upbm affinity estimate (log intensity, higher = more binding, comparable within an allelic series); in test [15], 9.77 upbm affinity estimate (log intensity, higher = more binding, comparable within an allelic series); in test [16], 7.75 upbm affinity estimate (log intensity, higher = more binding, comparable within an allelic series); in [17] it was 9.83 upbm affinity estimate (log intensity, higher = more binding, comparable within an allelic series). In addition, the binding signal in test [18] is 7.48 upbm affinity estimate (log intensity, higher = more binding, comparable within an allelic series); in test [19] it was 6.57 upbm affinity estimate (log intensity, higher = more binding, comparable within an allelic series); in [9], 6.45 upbm affinity estimate (log intensity, higher = more binding, comparable within an allelic series); in test [20], 6.84 upbm affinity estimate (log intensity, higher = more binding, comparable within an allelic series); in test [21], 7.73 upbm affinity estimate (log intensity, higher = more binding, comparable within an allelic series); in test [10] it was 6.33 upbm affinity estimate (log intensity, higher = more binding, comparable within an allelic series). The binding signal in [22] is 7.74 upbm affinity estimate (log intensity, higher = more binding, comparable within an allelic series); in test [23] it was 6.43 upbm affinity estimate (log intensity, higher = more binding, comparable within an allelic series); in test [11], 6.5 upbm affinity estimate (log intensity, higher = more binding, comparable within an allelic series); in test [24], 9.94 upbm affinity estimate (log intensity, higher = more binding, comparable within an allelic series); in test [25], 7.73 upbm affinity estimate (log intensity, higher = more binding, comparable within an allelic series).

For the sequence CCCCCAGC, the binding signal in test [1] was 6.28 upbm affinity estimate (log intensity, higher = more binding, comparable within an allelic series); in test [26], 7.89 upbm affinity estimate (log intensity, higher = more binding, comparable within an allelic series); in test [27], 8.03 upbm affinity estimate (log intensity, higher = more binding, comparable within an allelic series); in [2] it was 8.08 upbm affinity estimate (log intensity, higher = more binding, comparable within an allelic series); in test [28], 7.96 upbm affinity estimate (log intensity, higher = more binding, comparable within an allelic series); in test [5] it was 6.22 upbm affinity estimate (log intensity, higher = more binding, comparable within an allelic series). The binding signal in test [9] was 6.3 upbm affinity estimate (log intensity, higher = more binding, comparable within an allelic series); in [29], 7.08 upbm affinity estimate (log intensity, higher = more binding, comparable within an allelic series); in [10] it was 6.31 upbm affinity estimate (log intensity, higher = more binding, comparable within an allelic series); in test [11], 6.46 upbm affinity estimate (log intensity, higher = more binding, comparable within an allelic series); in [30], 7.15 upbm affinity estimate (log intensity, higher = more binding, comparable within an allelic series); in test [13], 8.17 upbm affinity estimate (log intensity, higher = more binding, comparable within an allelic series). In addition, in test [31], the binding signal was 6.96 upbm affinity estimate (log intensity, higher = more binding, comparable within an allelic series).

For CAGCCAGG, the binding signal in [1] was 6.31 upbm affinity estimate (log intensity, higher = more binding, comparable within an allelic series); in test [26], 8.2 upbm affinity estimate (log intensity, higher = more binding, comparable within an allelic series); in test [32], 9.07 upbm affinity estimate (log intensity, higher = more binding, comparable within an allelic series); in test [33], 9.53 upbm affinity estimate (log intensity, higher = more binding, comparable within an allelic series); in [27], 8.23 upbm affinity estimate (log intensity, higher = more binding, comparable within an allelic series); in test [34] it was 8.86 upbm affinity estimate (log intensity, higher = more binding, comparable within an allelic series). Also, the binding signal was 9.06 upbm affinity estimate (log intensity, higher = more binding, comparable within an allelic series) in test [35]; 8.91 upbm affinity estimate (log intensity, higher = more binding, comparable within an allelic series) in [36]; 8.16 upbm affinity estimate (log intensity, higher = more binding, comparable within an allelic series) in test [28]; 9.02 upbm affinity estimate (log intensity, higher = more binding, comparable within an allelic series) in test [37]; 9.06 upbm affinity estimate (log intensity, higher = more binding, comparable within an allelic series) in [38]; 9.03 upbm affinity estimate (log intensity, higher = more binding, comparable within an allelic series) in test [39]. Also, the binding signal in test [40] is 9.14 upbm affinity estimate (log intensity, higher = more binding, comparable within an allelic series); in test [5], 6.36 upbm affinity estimate (log intensity, higher = more binding, comparable within an allelic series); in [41] it was 9.1 upbm affinity estimate (log intensity, higher = more binding, comparable within an allelic series); in test [42] it was 9.58 upbm affinity estimate (log intensity, higher = more binding, comparable within an allelic series); in [43] it was 9.02 upbm affinity estimate (log intensity, higher = more binding, comparable within an allelic series); in [44], 9.41 upbm affinity estimate (log intensity, higher = more binding, comparable within an allelic series). Further, the binding signal in [45] was 9.01 upbm affinity estimate (log intensity, higher = more binding, comparable within an allelic series); in [9] it was 6.38 upbm affinity estimate (log intensity, higher = more binding, comparable within an allelic series); in test [46], 9.07 upbm affinity estimate (log intensity, higher = more binding, comparable within an allelic series); in test [47] it was 8.99 upbm affinity estimate (log intensity, higher = more binding, comparable within an allelic series); in test [10], 6.49 upbm affinity estimate (log intensity, higher = more binding, comparable within an allelic series); in test [48], 9.62 upbm affinity estimate (log intensity, higher = more binding, comparable within an allelic series). For the same sequence, the binding signal in test [11] was 6.49 upbm affinity estimate (log intensity, higher = more binding, comparable within an allelic series).

Source of the values: article PMC11006913.
